Data: PubChem BioAssay
The source made the active and inactive calls.

Tests used:
[1] = tested on: Plasmodium falciparum Sir2 (PF13_0152, Sir2A); assay: pfSir2 binders on small-molecule microarrays, primary screen, biochemical, small-molecule microarray, 635 nm fluorescence (AID 1098); conditions: small-molecule microarray binding, fluorescence 635 nm; higher = more signal;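 also: score merges spot fluorescence intensity with its signal-to-noise ratio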
[2] = small-molecule microarray binders of probe aDKK1, primary screen, biochemical, biotinylated probe, 635/667 nm fluorescence (AID 1099); conditions: higher = more signal;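 also: score merges 667nm spot fluorescence with signal to noise across triplicate slides; reference of the scale not given here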
[3] = small-molecule microarray binders of probe aCHRDL2, primary screen, biochemical, biotinylated probe, 635/667 nm fluorescence (AID 1100); conditions: higher = more signal
[4] = splicing luciferase reporter signal modulators, primary screen, spliceosome inhibition project, cell-based, HEK293, splice +/- reporter (AID 1101); conditions: luminescence, 24 h, higher = more signal, called active from +8 up or from −8 down;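 also: HEK293 cells carrying a splicing-competent luciferase reporter gene; test concentration not given here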
[5] = molecular target: Fibroblast growth factor 10 (Homo sapiens) (UniProt O15520); assay: FGF10 binders on small-molecule microarrays, primary screen, biochemical, small-molecule microarray, 635 nm fluorescence (AID 1102); conditions: FGF10 binding, fluorescence 635 nm, higher = more signal
Chain of Fibroblast growth factor 10 (Homo sapiens) (O15520 whole entry, looked up): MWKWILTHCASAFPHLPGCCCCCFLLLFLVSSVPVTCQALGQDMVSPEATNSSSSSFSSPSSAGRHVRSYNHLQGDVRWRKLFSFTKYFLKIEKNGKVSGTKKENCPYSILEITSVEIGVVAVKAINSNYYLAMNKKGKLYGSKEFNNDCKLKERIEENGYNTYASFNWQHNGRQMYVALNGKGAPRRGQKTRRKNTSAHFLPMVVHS

[6] = tested on: glycogen synthase kinase-3 (GSK3A per assay name; protocol says GSK3B); assay: GSK3 binders on small-molecule microarrays, primary screen, biochemical, small-molecule microarray, 635 nm fluorescence, GSK3A (AID 1103); conditions: small-molecule microarray binding, fluorescence 635 nm; higher = more signal; also: the record names both GSK3A and GSK3B
[7] = molecular target: Epidermal growth factor receptor (Homo sapiens) (UniProt P00533); assay: EGFR binders on small-molecule microarrays, primary screen, biochemical, small-molecule microarray, 635 nm fluorescence (AID 1104); conditions: EGFR binding, higher = more signal;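 also: score merges 667 nm emission intensity with spot signal to noise over triplicate slides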
Chain of Epidermal growth factor receptor (Homo sapiens) (P00533 whole entry, looked up): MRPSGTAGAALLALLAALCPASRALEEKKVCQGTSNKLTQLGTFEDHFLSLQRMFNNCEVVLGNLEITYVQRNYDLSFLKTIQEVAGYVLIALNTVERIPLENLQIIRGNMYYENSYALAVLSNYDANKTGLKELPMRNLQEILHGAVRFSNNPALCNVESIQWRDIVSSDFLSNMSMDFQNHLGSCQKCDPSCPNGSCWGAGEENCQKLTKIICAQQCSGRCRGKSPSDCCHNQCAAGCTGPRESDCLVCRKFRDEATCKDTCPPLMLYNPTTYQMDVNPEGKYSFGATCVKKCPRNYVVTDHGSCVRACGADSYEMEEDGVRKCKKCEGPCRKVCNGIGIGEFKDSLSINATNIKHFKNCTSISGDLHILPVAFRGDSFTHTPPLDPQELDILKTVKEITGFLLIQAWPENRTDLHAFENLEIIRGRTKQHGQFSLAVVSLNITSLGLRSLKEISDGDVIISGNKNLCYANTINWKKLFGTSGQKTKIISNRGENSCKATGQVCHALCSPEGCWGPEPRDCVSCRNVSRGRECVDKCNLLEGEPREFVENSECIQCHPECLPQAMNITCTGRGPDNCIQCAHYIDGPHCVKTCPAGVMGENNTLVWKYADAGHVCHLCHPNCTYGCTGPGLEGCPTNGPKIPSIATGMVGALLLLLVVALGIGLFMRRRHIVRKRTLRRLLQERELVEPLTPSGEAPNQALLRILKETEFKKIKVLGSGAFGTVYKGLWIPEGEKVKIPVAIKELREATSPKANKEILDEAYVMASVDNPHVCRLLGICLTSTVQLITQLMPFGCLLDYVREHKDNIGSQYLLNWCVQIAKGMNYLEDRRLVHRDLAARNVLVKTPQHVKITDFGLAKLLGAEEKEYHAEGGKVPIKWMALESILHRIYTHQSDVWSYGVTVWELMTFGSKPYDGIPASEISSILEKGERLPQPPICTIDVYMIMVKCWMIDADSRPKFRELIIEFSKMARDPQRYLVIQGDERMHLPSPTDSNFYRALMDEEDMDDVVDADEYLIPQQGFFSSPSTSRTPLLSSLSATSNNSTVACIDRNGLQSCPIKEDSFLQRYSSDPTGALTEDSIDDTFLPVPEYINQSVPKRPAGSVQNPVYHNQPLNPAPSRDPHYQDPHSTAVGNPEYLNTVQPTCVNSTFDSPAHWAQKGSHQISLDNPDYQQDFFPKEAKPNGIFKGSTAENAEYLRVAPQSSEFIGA

[8] = molecular target: Follistatin-related protein 3 (Homo sapiens) (UniProt O95633); assay: FSTL3 binders on small-molecule microarrays, primary screen, biochemical, small-molecule microarray, 635 nm fluorescence (AID 1105); conditions: FSTL3 binding, higher = more signal;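 also: score merges emission near 667 nm and signal to noise per printed spot across three slides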
Chain of Follistatin-related protein 3 (Homo sapiens) (O95633 whole entry, looked up): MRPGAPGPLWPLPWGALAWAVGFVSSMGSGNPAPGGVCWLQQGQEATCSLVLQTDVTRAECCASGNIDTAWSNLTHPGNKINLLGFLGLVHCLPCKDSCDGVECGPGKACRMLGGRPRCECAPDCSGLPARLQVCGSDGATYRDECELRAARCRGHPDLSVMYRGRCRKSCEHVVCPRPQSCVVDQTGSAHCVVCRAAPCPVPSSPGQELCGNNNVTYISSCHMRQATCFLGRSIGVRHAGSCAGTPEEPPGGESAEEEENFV

[9] = molecular target: Dickkopf-related protein 1 (Homo sapiens) (UniProt O94907); assay: DKK1 binders on small-molecule microarrays, primary screen, biochemical, small-molecule microarray, 635 nm fluorescence scan (AID 1106); conditions: DKK1 binding, higher = more signal;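 also: score merges emission near 667 nm with signal to noise over three replicate slides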
Chain of Dickkopf-related protein 1 (Homo sapiens) (O94907 whole entry, looked up): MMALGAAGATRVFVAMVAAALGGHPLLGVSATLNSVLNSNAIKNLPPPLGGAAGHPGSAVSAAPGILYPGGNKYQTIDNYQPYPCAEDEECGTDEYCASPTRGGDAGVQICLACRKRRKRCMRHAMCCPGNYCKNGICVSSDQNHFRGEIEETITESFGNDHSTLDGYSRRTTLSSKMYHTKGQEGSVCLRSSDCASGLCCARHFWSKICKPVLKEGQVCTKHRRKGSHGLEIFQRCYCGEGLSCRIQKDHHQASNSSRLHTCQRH

[10] = tested on: Inhibin beta A chain (activin A); assay: INHBA (activin A) binders on microarrays, primary screen, biochemical, small-molecule microarray, 635 nm fluorescence scan (AID 1107); conditions: small-molecule microarray binding, higher = more signal;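 also: mouse activin A protein probed at 4.33 µg/mL on printed slides; score merges bound-protein fluorescence near 667 nm with spot signal-to-noise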

Structure (SMILES) | composite z-score [1] | composite z-score [2] | composite z-score [3] | z-score [4] | composite z-score [5] | composite z-score [6] | composite z-score [7] | composite z-score [8] | composite z-score [9] | composite z-score [10]
C=COC[C@H]1CN2[C@@H](CC[C@@H](C)[C@@H]2c2ccc(Br)cc2)C(=O)O1 | 0.729 | -0.41 | -0.601 | -1.09 (inactive) | 0.273 | 0.665 | 0.498 | 0.694 | 0.928 | 0.611
CO[C@@H]1COC(=O)[C@H](C)NC(=O)[C@@H](C)COC(=O)CCC[C@H]1C | 0.957 | -0.122 | -0.554 | 0.494 (inactive) | 0.721 | 0.115 | 0.429 | 1.11 | 0.705 | -0.0431
CC(CCN1CCc2nc(-c3ccccc3)c(-c3ccccc3)cc2C1)=NO[C@@H](C)c1cn([C@H](CO)Cc2ccccc2)nn1 | 0.0154 | -0.336 | 0.119 | -1.26 (inactive) | -0.105 | -0.335 | 0.209 | 0.176 | 0.175 | 1.13
C=CCC(OC(C)=O)[C@@H]1[C@@H](N(Cc2cc3ccccc3o2)C(=O)Cc2ccc(F)cc2)c2cc(OCCCO)ccc2N1C(=O)Cc1ccc(OC)cc1 (stereo not given in full) | -0.144 | -0.361 | 0.102 | -0.844 (inactive) | 0.0509 | -1.17 | -0.239 | -0.0882 | -0.191 | 0.772
CC(=O)C[C@H](O)[C@@H](NC(=O)OC(C)(C)C)C(C)C | -0.276 | -0.186 | -0.306 | -0.797 (inactive) | -0.456 | -1.45 | -0.397 | -0.441 | -0.31 | 0.123
CCCCCN1CC=CC23O[C@@H]4C=CCOC(=O)[C@@H]4[C@H]2C(=O)N(CCCCCCO)[C@@H]3C1=O (stereo not given in full) | 1.93 | -0.0936 | 0.734 | -0.0127 (inactive) | -0.655 | -1.08 | -1.31 | -1.81 | -1.54 | -0.395
C=C(/C(=C/C[C@H](OC(C)=O)c1ccc(OCCO)cc1)c1cnc2ccccc2c1)C(C)C | 0.659 | -0.523 | -0.611 | -0.494 (inactive) | 1.49 | 0.939 | 0.333 | 1.48 | 0.658 | 1.64
C#C[C@@H]1Oc2ccccc2S(=O)(=O)N2CCC[C@H]12 | -0.298 | -0.105 | -0.246 | 0.712 (inactive) | 0.111 | -0.859 | 0.304 | -0.0777 | 0.407 | 0.807
N#Cc1ccc(NN2C(C(O)c3cc(C(F)(F)F)cc(C(F)(F)F)c3)C=CC3C(=O)N(c4ccccc4)C(=O)C32)cc1 (stereo not given) | 0.666 | 0.175 | 1.04 | 0.628 (inactive) | 1.03 | 1.28 | 0.292 | 1.02 | -0.62 | 0.733
COc1ccccc1CN1C(=O)c2ccccc2[C@@]2(Cc3ccccc3N(C(C)C)C2=O)[C@@H]1c1ccc(CO)cc1 | 0.139 | -0.119 | 0.414 | -0.938 (inactive) | -0.194 | -0.467 | -0.418 | -0.119 | -0.39 | 0.602
O=C(CS)NCCCCCNC(=O)[C@H]1C[C@H]2C(=O)N3CCC[C@H]3C(=O)N2[C@H]1c1cccc(OCCO)c1 | 1.17 | 0.0187 | 0.367 | 0.378 (inactive) | 1.35 | 1.32 | 0.194 | 1.41 | 1.57 | 1.3
O=C(CS)NCCCCCNC(=O)[C@@H]1C[C@@H]2C(=O)N[C@@H](Cc3ccccc3)C(=O)N2[C@@H]1c1ccc(O)cc1 | 1 | 0.121 | 0.526 | 0.339 (inactive) | 1.02 | 1.17 | -0.146 | 0.265 | 0.325 | -0.516
CO[C@@H]1COC(=O)CC=C[C@@H](C)COC(=O)[C@H](COCc2ccccc2)NC(=O)CC=C[C@H]1C | 1.49 | -0.526 | -1.31 | -0.912 (inactive) | 0.285 | 0.19 | 0.912 | 1.23 | 1.64 | 1.63
Cc1ccc(S[C@]2(C(=O)NCC(F)(F)F)CC(=O)N(Cc3ccccc3Cl)[C@@H]2c2ccc(CO)cc2I)cc1 | 1.23 | 0.122 | 0.828 | -1.34 (inactive) | -0.798 | -0.457 | -1.15 | -0.978 | -1.05 | 0.117
CC(C)C[C@@H]1NC(=O)[C@H]2C[C@@H](C(=O)NCCCCCCN(C)C)[C@@H](c3cccc(OCCO)c3)N2C1=O | 1.5 | 0.346 | 0.124 | -0.152 (inactive) | 1.01 | 1.21 | 0.317 | 1.35 | 1.74 | 1.1
CCN1C(=O)[C@H]2[C@H]3[C@H](O)C=CC(=O)[C@@H]3CC[C@H]2C1=O | 0.163 | -0.094 | -0.484 | 0.403 (inactive) | 0.402 | 0.743 | 0.378 | 0.548 | 0.444 | -0.114
COCCOC(=O)N1C(=O)[C@@]2(c3cc(C#CCNC(N)=O)ccc31)[C@H](c1ccc(O)cc1)N1[C@H](c3ccccc3)[C@H](c3ccccc3)OC(=O)[C@H]1[C@@H]2C(=O)N1CCCCCCC1 | 1.08 | 0.614 | 0.356 | -0.364 (inactive) | 1.25 | 0.43 | 0.611 | 1.38 | 0.969 | 0.85
